Source: PubChem BioAssay (NCI)
This is part of a sample that, as a whole, favours compounds with a hit. Of some 83,000 tested, about 20% had one in any assay.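 Growth was measured after 48 h exposure to one concentration of compound in 96-well plates. Values under 10 count as active.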 Calls of active or inactive are those of the source.

Test system: HOP-62 NSCLC
Test: NCI-60 one-dose screen, 48 h (100 = growth as untreated, 0 = no growth, -100 = all killed)
Conditions: 10 µM unless noted
Method: Growth inhibition of the HOP-62 human Non-Small Cell Lung tumor cell line is measured as a screen for anti-cancer activity. Cells are grown in 96 well plates and exposed to the test compound for 48 hours. Compounds are tested at a single concentration, which is 10^-5 M for most compounds. The reported endpoint is percent growth (GI% or GIPRCNT), where numbers from 0 - 100% represent growth inhibition, and numbers from -100% - 0 represent cell death. For example, a value of 40 represents 60% growth inhibition. A value of 0 means no net growth occurred over the course of the experiment. A value of -40 indicates 40% of cells at the beginning of the experiment died by the end of the experiment. A value of -100 means all cells are dead at the end of the experiment.
NCI-60 Human Tumor Cell Lines Screen was performed using the standard one-dose NCI protocol, which is described in more detail at https://dtp.cancer.gov/discovery_development/nci-60/default.htm.
Compounds with GIPRCNT values below 10 were considered active. Activity score was based on GIPRCNT using the following formula: […]
Score is 0 for GIPRCNT values of 100 or above, 50 for GIPRCNT values of 0, and 100 for GIPRCNT values of -100.

| SMILES | growth |
| --- | --- |
| CCCCCCC(CC#N)(CCC)CCCC (stereo not given) | 111% (inactive) |
| COc1cc(C2CC(C3C(=O)N(C)C(=O)N(C)C3=O)=NN2C=O)cc(OC)c1OC (stereo not given) | 73.5% (inactive) |
| COc1cc(C2CC(C3C(=O)N(C)C(=O)N(C)C3=O)=NN2c2cc(Cl)cc(Cl)c2)cc(OC)c1OC (stereo not given) | 89.7% (inactive) |
| COc1cc(NC(=O)NCc2ccco2)ccc1-c1ccc(NC(=O)NCc2ccco2)cc1OC | 33.8% (inactive) |
| O=C(Oc1ccccc1)C(Br)C(Br)c1ccccc1 (stereo not given) | 107% (inactive) |
| COc1cc(NC(C)CCCN)c2nc(C)ccc2c1Oc1ccc(F)cc1 (stereo not given) | 85.8% (inactive) |
| CCCCc1ccc(C(N)=O)nc1 | 99.3% (inactive) |
| CCSc1nc(-c2cccs2)n2nc(-c3ccco3)cc2n1 | 101% (inactive) |
| O=C(/C=C/c1ccc([N+](=O)[O-])cc1)c1ccc2c3c(cccc13)CC2 | 53.9% (inactive) |
| Oc1ccccc1/C=N/N1CCCCCC1 | 109% (inactive) |
| C=C(CN1CCc2c([nH]c3ccccc23)C1)c1ccc(C(=O)Nc2ccon2)cc1 | 88.2% (inactive) |
| COc1ccc2c3c(ccc2c1)C(=O)/C(=C\O)CC3 | 114% (inactive) |
| [N-]=[N+]=NCc1ncc(-c2ccc(C(F)(F)F)cc2)c(NC2CCCCCC2)n1 | 87% [50 µM] (inactive) |
| COc1cc(C(=O)/C=C/c2cccc(Nc3ccnc4cc(Cl)ccc34)c2)cc(OC)c1OC | -76.8% (active) |
| COc1ccc([N+](=O)[O-])c(S(=O)(=O)c2ccc(Cl)cc2)n1 | 95.2% (inactive) |
| C=C1CCC2C(C)(COC(=O)CC)C(OC(=O)CC)CCC2(C)C1C/C=C1/C(=O)OCC1OC(=O)CC (stereo not given) | -17.7% (active) |
| O=C(Nc1ccccc1S)c1ccccc1 | 120% (inactive) |
| COc1cc(-c2nnc(-c3nc(-c4cc(OC)c(OC)c(OC)c4)n4ccccc34)o2)ccc1N | 89% (inactive) |
| Cc1ccc(-c2csc(N)n2)cc1 | 110% (inactive) |
| COc1ccc(C2=NN(C(C)=O)C(c3c(C)nn(-c4ccccc4)c3N3CCOCC3)C2)cc1 (stereo not given) | 87.9% (inactive) |

| SMILES | growth |
| --- | --- |
| COc1ccc(-n2cnc3cc(C(=O)N4CCCCC4)ccc32)cc1 | 91.4% (inactive) |
| CCCCCc1c(C)[nH]c(/C=C2\N=C(c3ccc[nH]3)C=C2Oc2ccccc2)c1C | -46.4% [100 µM] (active) |
| O=Cc1ncc(-c2ccc(C(F)(F)F)cc2)c(NC2CCCCCC2)n1 | -94.9% [100 µM] (active) |
| CN1CCN(c2nc3scc(-c4ccccc4)c3c(=O)[nH]2)CC1 | 103% (inactive) |
| COCCOCCOCCOCCOc1ccc2c(c1)C(=O)c1nc3ncccc3c(=O)n1-2 | -83% (active) |
| Nc1ccc2c(c1)C(=O)c1cc(Cl)c(Cl)cc1-2 | 94.2% (inactive) |
| Cc1cc(C)c2c(N)c3cccc(C)c3nc2n1 | -28.4% (active) |
| O=C1C(=O)/C(=C/c2ccccc2)CCCCCC/C1=C/c1ccccc1 | 10.3% (inactive) |
| Cc1ccc(S(=O)(=O)NCCN2c3nc4ccccc4cc3Sc3cc4ccccc4nc32)cc1 | 55.8% (inactive) |
| COC(=O)N/N=C/c1coc2ccc(Cl)cc2c1=O | 74.7% (inactive) |
| CC1c2ccccc2-c2ccccc2N1C (stereo not given) | 100% (inactive) |
| CC(C)Cn1cnc2c(NCn3nc(-c4cc(Cl)cc(Cl)c4Cl)n(/N=C/c4ccc(Cl)cc4)c3=S)nc3ccccc3c21 | 79.4% (inactive) |
| CCN1CCN(c2nc(NNC(=O)Cc3ccccc3)nc(N3CCN(C(c4ccccc4)c4ccccc4)CC3)n2)CC1 | 74.5% (inactive) |
| CCCCCc1c(C)[nH]c(/C=C2\N=C(c3ccc[nH]3)C=C2Oc2ccc(Cl)cc2)c1C | -6.67% [100 µM] (active) |
| N#Cc1c(NC(=O)c2ccco2)[n+]([O-])c2cc(Cl)c(Cl)cc2[n+]1[O-] | 137% (inactive) |
| CSc1nc(-c2ccc(O)cc2O)c2c(=O)[nH]c(Nc3ccc(S(=O)(=O)Nc4nc(C)cc(C)n4)cc3)nc2n1 | 89.6% (inactive) |
| Cc1nn2c(/C=C3/C(=O)Nc4cc(Cl)ccc43)c(-c3ccccc3)nc2s1 | 20.4% (inactive) |
| CCN(CC)CCOCC[C@H]1CC[C@H]2[C@@H]3[C@H](C)Cc4cc(OS(N)(=O)=O)ccc4[C@H]3CC[C@]12C | -96.7% (active) |
| Cc1ccc(-c2c3c(N)nc(-c4ccncc4)nc3nc3c2c(C)nn3-c2ccccc2)cc1 | 15.5% (inactive) |
| c1ccc(COc2ccc(Nc3ncnc4c3cnn4-c3ccccc3)cc2)cc1 | 104% (inactive) |
